# Source: the supplement of paper PMC12067926
# Key:
# Assay in all cases: relative growth (AUC of 72 h growth curve relative to DMSO control, dAUC) (ratio); higher = more growth (less inhibition), active = hit call of the paper
# Conditions in all cases: 20 µM;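 active = growth AUC significantly below the DMSO wells by Dunnett test; inactive = the rest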
# Community 7 = test system: Community 7
# Summary of the method: (§1)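 For relative growth (dAUC), the spline-integrated area under the growth curve was divided by the mean of the DMSO controls. Results were averaged over three biological replicates. Each replicate used a 1:100 dilution, into 96-well plates holding each chemical at 20 µM (1% DMSO), of isolates from Icelandic stream sediments and Silwood Park soil or whole sediment communities that had been grown to carrying capacity in Luria–Bertani medium. Plates were shaken briefly before each hourly A600 reading over 72 h.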
# Community 8 = test system: Community 8
# Summary of the method: as §1
# Community 9 = test system: Community 9
# Summary of the method: as §1
# [1] = test system: Flavobacterium 1 (Flavobacterium glaciei)
# Summary of the method: as §1
# [2] = test system: Flavobacterium 2 (Flavobacterium succinicans)
# Summary of the method: as §1
# [3] = test system: Hymenobacter 1 (Hymenobacter glaciei)
# Summary of the method: as §1
# [4] = test system: Microbacterium 1 (Microbacterium arborescens)
# Summary of the method: as §1
# [5] = test system: Neobacillus 1 (Neobacillus soli)
# Summary of the method: as §1
# [6] = test system: Oryzobacter 1 (Oryzobacter terrae)
# Summary of the method: as §1
# [7] = test system: Paenibacillus 1 (Paenibacillus castaneae)
# Summary of the method: as §1
# [8] = test system: Prolinoborus 1 (Prolinoborus fasciculus)
# Summary of the method: as §1
# [9] = test system: Pseudomonas 1 (Pseudomonas baetica)
# Summary of the method: as §1
# [10] = test system: Pseudomonas 2 (Pseudomonas vancouverensis)
# Summary of the method: as §1
# [11] = test system: Pseudomonas 3 (Pseudomonas mandelii)
# Summary of the method: as §1
# [12] = test system: Pseudomonas 4 (Pseudomonas peli)
# Summary of the method: as §1
# [13] = test system: Pseudomonas 5 (Pseudomonas baetica)
# Summary of the method: as §1
# [14] = test system: Pseudomonas 6 (Pseudomonas sp.)
# Summary of the method: as §1
# [15] = test system: Rhizobium 1 (Rhizobium herbae)
# Summary of the method: as §1
# [16] = test system: Serratia 1 (Serratia sp. 2015-2462-01)
# Summary of the method: as §1
# [17] = test system: Sphingomonas 2 (Sphingomonas sp.)
# Summary of the method: as §1
SMILES,relative growth (Community 7),relative growth (Community 8),relative growth (Community 9),relative growth [1],relative growth [2],relative growth [3],relative growth [4],relative growth [5],relative growth [6],relative growth [7],relative growth [8],relative growth [9],relative growth [10],relative growth [11],relative growth [12],relative growth [13],relative growth [14],relative growth [15],relative growth [16],relative growth [17]
CN(C)C(CSS(=O)(=O)O)CSS(=O)(=O)O,1 (inactive),1.02 (inactive),0.942 (inactive),1.09 (inactive),1 (inactive),1.07 (inactive),1.06 (inactive),1 (inactive),1.13 (inactive),0.935 (inactive),0.961 (inactive),1.14 (inactive),0.994 (inactive),1.08 (inactive),0.978 (inactive),1.04 (inactive),1.1 (inactive),0.931 (inactive),0.953 (inactive),0.893 (inactive)
Clc1ccc(C(c2ccc(Cl)cc2)C(Cl)(Cl)Cl)cc1,1.11 (inactive),0.997 (inactive),1.03 (inactive),0.767 (inactive),0.979 (inactive),0.976 (inactive),0.973 (inactive),1.1 (inactive),1.06 (inactive),0.913 (inactive),1.08 (inactive),1.07 (inactive),0.992 (inactive),1.02 (inactive),0.985 (inactive),1.05 (inactive),1.16 (inactive),1.07 (inactive),1.05 (inactive),0.0545 (active)
COCC(=O)N(c1c(C)cccc1C)C(C)C(=O)OC (stereo not given),1.08 (inactive),0.993 (inactive),1.09 (inactive),0.939 (inactive),0.99 (inactive),1.03 (inactive),1.02 (inactive),0.986 (inactive),1.01 (inactive),1.03 (inactive),0.923 (inactive),1.06 (inactive),1.01 (inactive),1 (inactive),0.995 (inactive),1.02 (inactive),1.03 (inactive),0.907 (inactive),0.994 (inactive),1.05 (inactive)
Cc1nc(N(C)C)nc(OC(=O)N(C)C)c1C,1.12 (inactive),0.951 (inactive),0.938 (inactive),0.924 (inactive),0.965 (inactive),0.864 (inactive),0.988 (inactive),0.928 (inactive),0.936 (inactive),0.942 (inactive),0.948 (inactive),1 (inactive),0.96 (inactive),0.978 (inactive),0.949 (inactive),0.991 (inactive),1.02 (inactive),1.22 (inactive),0.992 (inactive),0.968 (inactive)
COP(=S)(OC)Oc1nc(Cl)c(Cl)cc1Cl,1.04 (inactive),1.06 (inactive),1.03 (inactive),0.348 (active),0.97 (inactive),0.99 (inactive),1.04 (inactive),1.01 (inactive),1.05 (inactive),0.874 (inactive),1.04 (inactive),1.06 (inactive),1.08 (inactive),1.09 (inactive),1.03 (inactive),1.06 (inactive),1.12 (inactive),0.8 (inactive),0.998 (inactive),1.06 (inactive)
C[N+]1(C)CCCCC1,0.992 (inactive),0.99 (inactive),1.06 (inactive),1.03 (inactive),1.03 (inactive),1.08 (inactive),0.951 (inactive),1 (inactive),1.06 (inactive),1 (inactive),0.974 (inactive),0.972 (inactive),0.981 (inactive),1.02 (inactive),1.05 (inactive),1.04 (inactive),1.03 (inactive),1.02 (inactive),1.03 (inactive),0.999 (inactive)
CS(=O)(=O)c1ccc(C(=O)C2C(=O)CCCC2=O)c([N+](=O)[O-])c1,0.957 (inactive),1.06 (inactive),1.04 (inactive),1.07 (inactive),1.04 (inactive),1.07 (inactive),1.04 (inactive),1.04 (inactive),1.01 (inactive),1.03 (inactive),0.983 (inactive),1.06 (inactive),1.02 (inactive),1.03 (inactive),1.05 (inactive),0.998 (inactive),0.96 (inactive),1.15 (inactive),1 (inactive),1.1 (inactive)
COc1ncc(F)c2nc(S(=O)(=O)Nc3c(F)cccc3F)nn12,0.948 (inactive),1.04 (inactive),1.11 (inactive),1.03 (inactive),1.06 (inactive),1.06 (inactive),1.03 (inactive),1.04 (inactive),1 (inactive),1.06 (inactive),1.01 (inactive),1.05 (inactive),1.02 (inactive),1.01 (inactive),0.989 (inactive),0.958 (inactive),0.99 (inactive),0.982 (inactive),1.03 (inactive),1.04 (inactive)
CCCN(CCC)C(=O)SCc1ccccc1,1.01 (inactive),1.08 (inactive),1.03 (inactive),0.979 (inactive),0.952 (inactive),1.15 (inactive),1.05 (inactive),1.02 (inactive),1.08 (inactive),1.01 (inactive),1.01 (inactive),1.03 (inactive),1.05 (inactive),1.09 (inactive),0.979 (inactive),1.06 (inactive),1.13 (inactive),1.05 (inactive),0.998 (inactive),1.06 (inactive)
CCc1cnc(C2=NC(C)(C(C)C)C(=O)N2)c(C(=O)O)c1 (stereo not given),1.05 (inactive),1.03 (inactive),0.98 (inactive),0.988 (inactive),1.03 (inactive),1.09 (inactive),1.04 (inactive),1.01 (inactive),0.96 (inactive),1.02 (inactive),0.973 (inactive),0.912 (inactive),0.944 (inactive),1.01 (inactive),0.967 (inactive),1.01 (inactive),1.04 (inactive),0.975 (inactive),0.958 (inactive),1.03 (inactive)
O=C1C2(Cl)C3(Cl)C4(Cl)C(Cl)(Cl)C5(Cl)C3(Cl)C1(Cl)C5(Cl)C24Cl (stereo not given),1.14 (inactive),1.02 (inactive),0.875 (inactive),0.126 (active),0.847 (inactive),0.00946 (active),1.01 (inactive),0.911 (inactive),0.00589 (active),0.678 (active),0.943 (inactive),1.01 (inactive),0.962 (inactive),0.955 (inactive),0.934 (inactive),1.07 (inactive),1.14 (inactive),0.292 (active),0.909 (inactive),0.382 (active)
CC(C)(C)C(O)(CCc1ccc(Cl)cc1)Cn1cncn1 (stereo not given),0.983 (inactive),0.995 (inactive),0.862 (inactive),0.671 (active),0.816 (inactive),1.04 (inactive),1 (inactive),0.945 (inactive),1.41,0.808 (inactive),0.931 (inactive),1.15 (inactive),0.962 (inactive),1.03 (inactive),0.94 (inactive),0.979 (inactive),1.05 (inactive),0.918 (inactive),0.943 (inactive),1.06 (inactive)
CCCCCCCCCCCCNC(=N)N,0.993 (inactive),0.788 (inactive),0.294 (active),0.00294 (active),0.832 (inactive),0.00418 (active),0.881 (inactive),0.98 (inactive),0.00315 (active),0.893 (inactive),0.00813 (active),1.05 (inactive),0.94 (inactive),0.902 (inactive),0.847 (active),0.904 (inactive),0.922 (inactive),0.00569 (active),0.00141 (active),0.00501 (active)
C#CCOc1ccc(CCNC(=O)C(OCC#C)c2ccc(Cl)cc2)cc1OC (stereo not given),1 (inactive),1.05 (inactive),0.995 (inactive),0.963 (inactive),0.928 (inactive),1.04 (inactive),1.02 (inactive),0.98 (inactive),1.02 (inactive),0.851 (inactive),0.958 (inactive),0.979 (inactive),0.988 (inactive),1.02 (inactive),0.992 (inactive),0.985 (inactive),1.07 (inactive),1.06 (inactive),0.968 (inactive),1.13 (inactive)
CCOP(=S)(OCC)Oc1cc(C)nc(C(C)C)n1,1.1 (inactive),0.976 (inactive),0.912 (inactive),0.913 (inactive),0.909 (inactive),0.975 (inactive),0.969 (inactive),0.943 (inactive),1.09 (inactive),0.922 (inactive),0.91 (inactive),0.877 (inactive),1.01 (inactive),1.04 (inactive),0.919 (inactive),0.98 (inactive),1.12 (inactive),0.904 (inactive),0.958 (inactive),0.988 (inactive)
CNC(=O)c1cc(Cl)cc(C)c1NC(=O)c1cc(Br)nn1-c1ncccc1Cl,1.02 (inactive),1.04 (inactive),1.09 (inactive),1 (inactive),1.03 (inactive),1.13 (inactive),0.975 (inactive),1.04 (inactive),0.99 (inactive),1.09 (inactive),0.997 (inactive),0.975 (inactive),0.996 (inactive),0.958 (inactive),1.01 (inactive),0.958 (inactive),0.922 (inactive),0.944 (inactive),1.04 (inactive),1.06 (inactive)
